TLR9-MyD88 inh: inhibitors of TLR9-MyD88 association in cells, primary screen, cell-based, CHO, BLA complementation, fluorescence; Toll-like receptor 9 (Homo sapiens) + Myeloid differentiation primary response protein …; CCF4 FRET ratio; inhibition, % at 4.98 µM; 340,000 compounds, 0.21% hits; AID 504734, 2011;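 active = inhibition above the mean over all tested compounds plus 3 SD, cut at about 21% in these data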;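 note: 0% = DMSO only wells and 100% = clavulanate BLA inhibitor control wells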
m5-HT2A agonist: mouse Htr2a agonists via beta-arrestin recruitment, primary screen, cell-based, luminescence | CHO-K1 mHTR2A beta-arrestin complementation; percent of 30 µM serotonin response | 360,000 compounds, 0.66% hits | 5-hydroxytryptamine receptor 2A (Mus musculus), P35363 | activation, % at 7.6 µM;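 active = activation above a run cutoff, the mean activation of all tested compounds plus 3 SD, cut at about 14% in these data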;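 note: 0% = plate median of compound wells and 100% = 30 µM serotonin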
NOD2-RIPK2 inh: NOD2-RIPK2 binding disruptors in cells, primary screen, fluorescence, CHO cells, BLA complementation; Receptor-interacting serine/threonine-protein kinase 2 (Homo sapiens), O43353; CCF4 ratio; inhibition, % at 4.98 µM; 360,000 compounds, 0.38% hits; AID 624267, 2012; in the data active = inhibition above about 21%;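 note: 0% = vehicle only and 100% = reference blocker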
TLR4 MyD88 comp: inhibitors of TLR4-MyD88 association in cells, primary screen, cell-based, HeLa CL3-4, BLA complementation, FRET ratio. Toll-like receptor 4 (Homo sapiens) + Myeloid differentiation primary response protein …. HeLa CL3-4 TLR4/MyD88 BLA complementation. inhibition, % at 8.4 µM. 200,000 compounds, 0.18% hits. AID 861, 2007; in the data active = inhibition above about 25%;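 note: 0% = vehicle and 100% = reference inhibitor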
TMEM16A inh: TMEM16A chloride channel inhibitors, primary screen, cell-based, HTS; HEK293 TMEM16A/YFP iodide influx fluorescence, ionomycin; normalized B-score (activity score, 25-100; higher = stronger inhibition) at 10 µM; AID 588511, 2011; 310,000 compounds, 1.2% hits;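 active = ratio plate-corrected score three or more library SD toward inhibition, starting fluorescence score within five deviations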;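 note: score derived from kinetic fluorescence span divided by baseline fluorescence per well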
TMEM16A act: TMEM16A chloride channel activators or potentiators, primary screen, cell-based, HTS | HEK293 TMEM16A/YFP-H148Q/I152L, iodide quench fluorescence; active compounds read low | B-score at 10 µM | 340,000 compounds, 0.3% hits;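 active = fluorescence-ratio B-score plate-corrected deviation score at least 3 library SD below zero, with starting fluorescence score within 5 deviations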;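 note: channel opened by trigger with iodide after compound preincubation; score built on the fluorescence ratio of max minus min over baseline; more negative score means more quench and so TMEM16A activation or potentiation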
TMEM16A reconf: TMEM16A chloride channel inhibitors, confirmation, cell-based, re-confirmation; shares compounds with TMEM16A inh; HEK293 TMEM16A/YFP-H148Q, iodide quench fluorescence; ionomycin added to raise cell calcium; 2,300 compounds, 39% hits; inhibition, % at 10 µM;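 active = mean duplicate percent inhibition, scaled so buffer wells are 0 and the reference blocker 100, over three buffer SD above buffer mean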
TMEM16A Ca cntr: calcium mobilization in TMEM16A/YFP HEK293 cells, confirmation, counter-screen for TMEM16A inhibitor project. shares compounds with TMEM16A inh. Fluo4 calcium mobilization. calcium response (% of ionomycin), % at 10 µM. 2,300 compounds, 2% hits. AID 652231, 2013;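 active = duplicate-averaged calcium signal over 20% of the ionomycin maximum, relative to buffer baseline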;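 note: each well's signal is peak minus trough fluorescence divided by its pre-addition baseline; 0% = buffer wells and 100% = ionomycin wells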
YFP-HEK293 quench: iodide YFP quench changes in parental YFP-HEK293, counter-screen for TMEM16A inhibitor project, cell-based; shares compounds with TMEM16A inh; ionomycin; YFP ratio F(max-min)/F0 at 10 µM; 2,300 tested, under 10 active; AID 652233, 2013;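 active = yellow fluorescent protein signal ratio exceeding the buffer control mean by over 5 SD of those controls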;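 note: ratio is mean of duplicate wells from kinetic YFP trace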
ClC-1 rat inh: ClC-1 chloride channel inhibition, selectivity assay for TMEM16A inhibitor project, cell-based, voltage-dependent ClC-1; shares compounds with TMEM16A inh; CHO ClC-1-YFP, iodide influx fluorescence quench; iodide control reads 0, buffer control 100; ratio percent, % at 10 µM; 2,300 tested, under 10 active; AID 652236, 2013;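 active = duplicate-mean ratio percent above the mean of iodide-only control wells, which defines zero, plus 5 of their SD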;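 note: higher percent means stronger block of ClC-1 iodide influx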
Target sequence (P35524 whole entry, looked up): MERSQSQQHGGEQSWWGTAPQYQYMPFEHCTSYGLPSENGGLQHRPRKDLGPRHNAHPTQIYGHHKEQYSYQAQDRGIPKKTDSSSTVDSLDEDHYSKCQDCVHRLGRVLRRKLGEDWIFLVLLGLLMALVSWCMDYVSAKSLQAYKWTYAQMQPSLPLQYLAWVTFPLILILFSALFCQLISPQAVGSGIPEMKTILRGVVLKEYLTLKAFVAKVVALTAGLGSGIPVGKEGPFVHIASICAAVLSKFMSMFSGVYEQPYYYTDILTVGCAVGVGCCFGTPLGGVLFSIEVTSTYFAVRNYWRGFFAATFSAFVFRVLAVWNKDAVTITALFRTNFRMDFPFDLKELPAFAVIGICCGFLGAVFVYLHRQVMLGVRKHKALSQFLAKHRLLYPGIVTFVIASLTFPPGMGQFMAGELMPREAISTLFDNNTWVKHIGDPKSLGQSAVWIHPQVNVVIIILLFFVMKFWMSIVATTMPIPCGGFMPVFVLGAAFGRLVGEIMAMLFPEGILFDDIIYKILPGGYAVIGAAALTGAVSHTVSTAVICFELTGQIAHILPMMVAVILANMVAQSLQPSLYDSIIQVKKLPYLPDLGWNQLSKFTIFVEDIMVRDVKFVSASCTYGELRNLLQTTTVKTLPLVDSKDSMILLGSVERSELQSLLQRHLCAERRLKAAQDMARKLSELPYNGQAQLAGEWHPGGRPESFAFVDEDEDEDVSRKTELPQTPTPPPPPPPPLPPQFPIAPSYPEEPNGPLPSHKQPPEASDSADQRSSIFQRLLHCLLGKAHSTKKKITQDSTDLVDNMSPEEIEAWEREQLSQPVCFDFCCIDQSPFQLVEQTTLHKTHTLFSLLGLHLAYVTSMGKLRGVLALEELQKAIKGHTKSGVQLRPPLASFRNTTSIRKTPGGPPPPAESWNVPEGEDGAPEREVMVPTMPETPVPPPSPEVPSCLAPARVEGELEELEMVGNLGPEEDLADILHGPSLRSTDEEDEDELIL
Active calls of the source: *; i = inactive; . = not tested or not shown. In the library only some 2.4% were active in any assay of this set; here they are far more common.

SMILES	TLR9-MyD88 inh	m5-HT2A agonist	NOD2-RIPK2 inh	TLR4 MyD88 comp	TMEM16A inh	TMEM16A act	TMEM16A reconf	TMEM16A Ca cntr	YFP-HEK293 quench	ClC-1 rat inh
Cc1ccc(-c2nc3ncccn3c2Nc2ccccc2C)o1	0	3	5	21	i	i	.	.	.	.
COc1ccc(Cl)cc1-c1cc(C(=O)NCC2CCCCC2)[nH]n1	.	-2	4	.	.	.	.	.	.	.
COC(=O)C1=CN(CC2CCCO2)C=C(C(=O)OC)C1c1ccsc1 (configuration not stated)	1	2	4	-7	100*	i	i	i	-1.1	-15
CCNC(=O)C1CCCN(C(=O)c2cccs2)CC1 (configuration not stated)	.	8	-9	.	.	.	.	.	.	.
Cc1cc(C)n(-c2nc(N(c3ccccc3)c3ccccc3)nc(-n3nc(C)cc3C)n2)n1	-7	0	-12	0	100*	i	26%*	i	-0.99	-19
COc1ccc(C(c2c[nH]c3ccccc23)c2c[nH]c3ccccc23)cc1O	2	3	-6	-8	100*	i	32%*	i	-0.88	-1
Cc1ccccc1-n1nc2c(c1NC(=O)c1cc3ccccc3oc1=O)CS(=O)(=O)C2	.	.	.	5	25*	.	i	i	-1.3	-8
O=C(/C=C/c1ccco1)NC(=S)Nc1ccc(N2CCOCC2)c(Cl)c1	-1	2	-1	2	i	i	.	.	.	.
CCOC(=O)c1c(NC(=O)COC(=O)C2CC2C)sc(C)c1C (configuration not stated)	6	2	-2	4	25*	i	i	i	-1.1	-5
CC1(C)CC1C(=O)Nc1ccc([N+](=O)[O-])cc1Br (configuration not stated)	3	5	3	-9	i	i	.	.	.	.
COc1ccc([N+](=O)[O-])cc1NCc1ccccc1C	-4	-2	2	4	100*	i	i	i	-1.2	-9
CCOP(=O)(c1ccc(N(C)C)cc1)C(O)c1ccccc1OC (configuration not stated)	-5	8	0	-4	100*	i	i	i	-1.2	-12
Cc1ccc(C(=O)OCC(=O)Nc2ccc(Cl)cn2)s1	-4	0	-12	.	.	i	.	.	.	.
N#Cc1c(NC(=O)CSc2nnnn2C2CCCCC2)sc2c1CCCC2	-3	4	1	5	25*	i	i	i	-1.1	-8
CCCCC1(CO)C(=O)N(c2ccccc2)N(c2ccccc2)C1=O	5	4	-4	.	i	i	.	.	.	.
Cc1ccc(-n2nc3c(=O)n(C(C)C(=O)NCCC4=CCCCC4)nc(C)c3c2C)cc1 (configuration not stated)	-8	-5	-5	.	25*	i	i	i	-1.3	-4
CN1CCN(/N=C/c2ccc(N(c3ccccc3)c3ccccc3)cc2)CC1	3	-4	7	6	100*	i	32%*	i	-0.93	-3
O=C(CCCCCn1c(=O)[nH]c2ccsc2c1=O)NCc1ccc2c(c1)OCO2	-1	10	-4	-7	25*	i	i	i	-1.2	-7
FC(F)Oc1ccccc1NC(=S)Nc1cccnc1	-9	3	0	1	i	i	.	.	.	.
C[C@@H](C(=O)Nc1ccc2ccccc2c1)[C@H]1C[C@]1(C)[C@H](NC(=O)c1cnccn1)c1ccccc1	13	-7	13	-3	i	i	i	i	-1.2	-9
O=C(CSc1n[nH]c(-c2ccccc2O)n1)NC1CCCCC1	0	6	-8	.	100*	i	i	i	-1.3	12
CCCCCn1c(N2CCCC2)nc2c1c(=O)n(C)c(=O)n2C	-5	2	3	.	i	i	.	.	.	.
NS(=O)(=O)c1cccc(NC(=O)CSc2nnc(C3CC3)n2C2CC2)c1	-2	0	11	.	.	i	.	.	.	.
Cc1nnc2n(C3CCCCC3)c(=O)c3c4c(sc3n12)CCC4	.	.	.	12	.	.	.	.	.	.
Clc1ccc(OCc2nnc(SCc3nc4ccccc4[nH]3)n2Cc2ccco2)cc1	0	3	-16	14	25*	i	i	i	-1.1	-18
SMILES	TLR9-MyD88 inh	m5-HT2A agonist	NOD2-RIPK2 inh	TLR4 MyD88 comp	TMEM16A inh	TMEM16A act	TMEM16A reconf	TMEM16A Ca cntr	YFP-HEK293 quench	ClC-1 rat inh
COc1ccc(Cc2ccccc2C(=O)O)cc1	-9	5	5	.	.	i	.	.	.	.
O=C(c1ccc(F)cc1)C1CCN(C(=O)c2ccc(F)cc2)CC1	1	-1	-12	.	i	i	.	.	.	.
CSCC[C@H](NC(=O)OC(C)(C)C)c1nnc(SCc2ccc(F)cc2)o1	-10	0	1	-9	100*	i	i	i	-0.94	-3
CCCC1CC(C)(c2csc(Nc3ccc(OCC)cc3)n2)OC1=O (configuration not stated)	1	-1	-10	-2	100*	i	31%*	i	-0.95	-20
COc1ccc(C(=O)NC2CCSc3ccccc32)cc1 (configuration not stated)	7	-1	-5	.	i	i	.	.	.	.
O=S(=O)(Nc1nc2ccccc2nc1OCC(F)(F)F)c1cccs1	4	2	-10	.	25*	i	i	i	-0.95	-1
